# Screening results: PubChem, National Center for Advancing Translational Sciences (NCATS)
# This is a sample that favours compounds with a hit; in the whole collection about 17% have one here.
# TDP1 cell noCPT: qHTS for Inhibitors of human tyrosyl-DNA phosphodiesterase 1 (TDP1): qHTS in cells in absence of CPT | Potency, µM (top dose mostly 46.2 µM), for the others: at the top dose activity change, negative = growth inhibition, usual class: inhibitors | 15% of 420,000 active | DT40 Tdp1-/- hTDP1 cells, no CPT, ATP luminescence, 48 h; also: % is scaled to controls: 0 for no effect and ±100 for the full control effect; nearly all actives have a fitted effect of over 55% in size
#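 Growth of hTDP1-complemented DT40 Tdp1-knockout cells is measured by ATP luminescence after at least 48 hr compound exposure at 37 °C, with DMSO substituting for the 20 nM CPT used in the parallel screen.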
# DT40 TDP1 CPT: qHTS for Inhibitors of human tyrosyl-DNA phosphodiesterase 1 (TDP1): qHTS in cells in presence of CPT; Potency, µM (series often up to 46.2 µM), inactives show at the highest dose activity change, negative = growth inhibition, hits mostly inhibitors; chicken DT40 Tdp1-/-;hTDP1 cells + 20 nM CPT, ATP luminescence, 48 h; 12% of 420,000 active; also: % is scaled to controls: 0 for no effect and ±100 for the full control effect; nearly all actives have a fitted effect of over 55% in size
#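 Chicken DT40 Tdp1-/- cells stably complemented with human TDP1 were seeded at 400 cells/well in medium containing 20 nM camptothecin, exposed to pin-transferred compounds, and grown at 37 °C for at least 48 hr. Viability was read as ATP luminescence.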
# ClpP mod: qHTS Assay for Activators of ClpP; purified B. subtilis ClpP, FRET peptide cleavage, 20 min; ATP-dependent Clp protease proteolytic subunit (Bacillus subtilis (strain 168)), P80244; AID 651965, 2013; Potency, µM (titrated, usually from 57.5 µM), inactives show at the highest dose activity change, negative = active; 1.9% of 340,000 active; active = well fitted falling curve with a large enough effect; inconclusive = small, poorly fitted or top-dose-only effect; inactive = no such curve, though single readings can be large or run the other way; also: the source files actives as falling curves though it sought activators and does not explain the sign; nearly all actives have a fitted effect of over 65% in size
# Target sequence (P80244 whole entry, looked up): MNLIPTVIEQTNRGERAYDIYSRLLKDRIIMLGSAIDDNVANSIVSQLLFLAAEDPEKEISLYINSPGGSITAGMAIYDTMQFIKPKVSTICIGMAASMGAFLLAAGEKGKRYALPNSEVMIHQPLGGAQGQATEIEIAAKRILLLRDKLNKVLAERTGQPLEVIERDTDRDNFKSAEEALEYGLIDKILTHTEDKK
#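 FRET quenching reversal measured ClpP activation: 10 microg/mL B. subtilis ClpP at pH 8 with the FRET-FV decapeptide, read at 430 nm after 320 nm excitation. The 20-min minus 0-min signal was scaled between DMSO/no-enzyme wells and ADEP (5.8 microM final).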
# TDP1 block: qHTS Assay for Inhibitors of Tyrosyl-DNA Phosphodiesterase (TDP1); Tyrosyl-DNA phosphodiesterase 1 (Homo sapiens), Q9NUW8; recombinant TDP1, AlphaScreen DNA substrate cleavage; Potency, µM (highest dose often 130 µM), for inactives: top-dose activity change, negative = inhibition, most hits filed as inhibitors; 0.28% of 350,000 active; also: % is scaled to controls: 0 for no effect and ±100 for the full control effect; nearly all actives have a fitted effect of over 40% in size
#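 Compounds were preincubated with Tdp1 (1 nM final) for 15 min at room temperature before substrate (15 nM final) started a 5 min reaction; beads (10 ug/ml final) were then added for 10 min before AlphaScreen detection.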
# Active calls of the source: *; ? = inconclusive; nt = no result shown; [ ] = remark or other dose. Unless noted, calls follow the shape of the dose curve; as a rule, active = well fitted curve in the direction sought with a large enough effect; inconclusive = small, poorly fitted or top-dose-only effect, or another doubt; inactive = no such curve, though single readings can be large; an effect the other way counts as inactive or inconclusive. Potency is read from the fitted curve at half-maximal effect.
SMILES,TDP1 cell noCPT,DT40 TDP1 CPT,ClpP mod,TDP1 block
CN(C(=O)c1ccc(F)cc1)c1ccc(OCC(=O)Nc2ccccc2C(=O)O)cc1,?,-19%,0%,-3%
COCCn1c(=N)c(C(=O)NCCc2ccccc2)cc2c(=O)n3cccc(C)c3nc21,?,?,1.4µM*,nt
O=C(NCc1ccccc1Cl)c1ccc(S(=O)(=O)Nc2cccc(C(F)(F)F)c2)cc1,?,-17%,20µM*,3%
Cc1cc(C(=O)CN2C(=O)C(=O)N(CCC3=CCCCC3)C2=O)c(C)n1C,?,?,2%,7%
O=C(Cc1ccc(S(=O)(=O)N2CCOCC2)s1)Nc1ccccc1N1CCCC1,15µM*,16µM*,-13%,0%[56.1 µM]
CC1CC1C(=O)N1CCN(S(=O)(=O)c2cc(C(F)(F)F)cc(C(F)(F)F)c2)CC1 (stereo not drawn),?,16µM*,-1%,0%
COC(=O)[C@@H]1[C@H]2C[C@H]3c4[nH]c5ccccc5c4CCN3C[C@H]2CC[C@@H]1O,-27%,-26%,nt,5%
NC(=O)c1sc2nc3c(c(-c4ccco4)c2c1N)CCCC3,16µM*,?,-1%,nt
CCC1(O)CC2CN(CCc3c([nH]c4ccccc34)[C@@](C(=O)OC)(c3cc4c(cc3OC)N(C=O)C3[C@]45CCN4CC=C[C@@](CC)([C@@H](OC(C)=O)[C@]3(O)C(=O)OC)[C@H]45)C2)C1 (stereo partly drawn),nt,nt,nt,12%[56.1 µM]
CCN(CC1COc2ccccc2O1)C(=S)Nc1ccccc1 (stereo not drawn),2.8µM*,?,0%,1%
COc1cccc(/C=N/NC(=O)Cn2cnc3c2c(=O)n(C)c(=O)n3C)c1,?,29µM*,0%,7%
COC(=O)[C@]12CCCCC=C1N(Cc1ccccc1)C(=O)[C@H](CC(=O)N1CCC(c3ccccc3)CC1)C2,?,?,2%,nt
COc1ccc(OC)c(-c2cc(Cl)c3c(c2)CC(CNC(=O)c2cnn4cccnc24)O3)c1 (stereo not drawn),-15%,19%[9.04 µM],nt,nt
Cc1cccc(CN2CCN(C3CN(Cc4ccc([N+](=O)[O-])cc4)S(=O)(=O)C3)CC2)c1 (stereo not drawn),23µM*,16µM*,1%,nt
CCCCCCCc1c(O)nc(SCC(=O)O)[nH]c1=O,25%,9%,-1%,1%
CN(C)c1ccc(N2[C@@H](CC(=O)O)c3cc(C(F)(F)F)ccc3S2(=O)=O)cc1,?,?,3%,nt
C=CCOC(=O)N[C@@H](Cc1ccccc1)/C(C(=O)OC)=C(\C)NCc1ccccc1,nt,nt,nt,-6%
CS(=O)(=O)Nc1cccc(-c2ccc3ncnc(Nc4ccccc4)c3c2)c1,21µM*,?,nt,nt
O=c1oc2c(CN3CCN(CCO)CC3)c(O)ccc2cc1-c1ccccc1,1%,-1%,4%,3%
COc1ccc(S(=O)(=O)c2cn(C)c3cc(N4CCOCC4)c(F)cc3c2=O)cc1,?,?,-22%,-2%
COc1ccc(C(=O)NCC(c2ccc3c(c2)OCO3)N2CCN(C)CC2)cc1OC (stereo not drawn),-10%,-13%,0%,2%
CCC(=O)N1CCc2cc(Br)cc(S(=O)(=O)CCC(=O)Nc3ccc(Cl)cc3)c21,-24%,-16%,2%,-6%
COc1ccc(C2/C=C\CN(Cc3ccccc3)C(C)C(=O)N2Cc2ccc(F)cc2)cc1 (stereo not drawn),nt,nt,nt,5%
CCOC(=O)N1CCN(c2ccc(C(=O)c3cccc(F)c3)cc2)CC1,21µM*,13µM*,1%,-4%
CCCCn1nc(C(=O)N(C)CC(=O)Nc2cccc(F)c2)c2ccccc2c1=O,?,?,1%,10%
SMILES,TDP1 cell noCPT,DT40 TDP1 CPT,ClpP mod,TDP1 block
COc1cc(/C=C/C(=O)N(Cc2ccccc2)c2ccccn2)cc(OC)c1OC,29µM*,?,-17%,3%
O=C(N/N=C/c1cccc(OCc2ccccc2)c1)c1ccc(Br)cc1,18µM*,?,-15%,3%
O=C(CSc1ncc(-c2ccccc2)[nH]1)Nc1ccccc1,?,?,-3%,8%
CCc1nc(SCC(=O)Nc2nc3c(s2)CCCC3)c2ccccc2n1,13µM*,18µM*,0%,9%
CS(=O)(=O)/C(C#N)=C/c1cccn1S(=O)(=O)c1cccc2ccccc12,16µM*,16µM*,0%,nt
O=C(Cc1ccccc1I)Nc1ccccc1,nt,nt,nt,2%
Cc1c(C(=O)N2CCCC2)oc2c1-c1nn(CC(=O)NCc3cccc(F)c3)cc1CC2,?,?,5%,8%
c1csc(CNc2nc(-c3cccs3)nc3ccccc23)c1,-10%,0%,nt,1%
COc1cccc(-c2nnc(NC(=O)c3ccc(S(=O)(=O)N4CCOCC4)cc3)o2)c1,12µM*,23µM*,-1%,15%
O=C(Nc1ccc(N2CCCC2)cc1)c1cc(Br)ccc1Cl,4.6µM*,3.7µM*,nt,nt
CN(CCOc1ccccc1)CC(O)COc1ccccc1 (stereo not drawn),?,?,nt,7%[0.0935 µM]
CN1CCN(c2ccc(-c3cc(NC=O)c4ncc(-c5ccc(F)c(Cl)c5)n4c3)cc2)CC1,16µM*,12µM*,-26%,nt
C=CCc1cccc(/C=N/NC(=O)CCCNc2ccc(C)cc2)c1O,21µM*,-88%,2%,8%
COc1ccc(C2Nc3ccccc3-c3cc(C)nn32)c(OC)c1 (stereo not drawn),?,-19%,32µM*,5%
c1ccc(Oc2nc3ccccc3n3cccc23)cc1,-8%,-9%,28µM*,2%
CC1CCN(C(=O)Cn2cnc3c2c(=O)n(C)c(=O)n3C)c2ccccc2S1 (stereo not drawn),18µM*,?,nt,0%
CC(=O)N1CCN(c2ccc(S(=O)(=O)N3CCOCC3)cc2[N+](=O)[O-])CC1,-3%,3%,nt,0%
COc1ccc(CNCc2ccncc2)cc1OC,1%,-9%,0%,nt
CCNC(=O)COc1ccc(/C=C2\COc3ccccc3C2=O)cc1OC,13µM*,15µM*,nt,10%
Cc1ccc(-c2nn(-c3cccc(F)c3)cc2CN2CCN(c3ccccn3)CC2)o1,23µM*,?,-25%,5%
COc1ccc(NC(=O)Cc2ccsc2)cc1S(=O)(=O)N1CCOCC1,-16%,-8%,2%,1%
Cc1cc2c(cc(C(=O)OCC(=O)NCc3cccs3)n2C(C)C)o1,0.73µM*,0.82µM*,-11%,12%
CCC(C)c1ccc(NC(=O)c2c([N+](=O)[O-])cnn2CC)cc1 (stereo not drawn),?,?,1%,nt
CCN(CC)S(=O)(=O)c1ccc(N2CCOCC2)c(NC(=O)C23CC4CC(CC(Cl)(C4)C2)C3)c1,23µM*,?,-18%,-1%
